Source: the supplement of paper PMC11732987, “Enantioselective OTUD7B fragment discovery through chemoproteomics screening and high-throughput optimisation” (Communications Chemistry, 2025)

What was measured:
Test in all cases: log2 ratio of Biotin-Ahx-Ub-VS probe labelling (fragment/DMSO); higher = less target engagement (more negative = stronger competition), active = hit call of the paper (q ≤ 0.05, log2 ratio ≤ -1)
Conditions in all cases: compound concentration: 200 uM; treatment time: 3 h
USP19 = biological target: T1, USP19 (UniProt O94966)
T1 sequence (whole entry): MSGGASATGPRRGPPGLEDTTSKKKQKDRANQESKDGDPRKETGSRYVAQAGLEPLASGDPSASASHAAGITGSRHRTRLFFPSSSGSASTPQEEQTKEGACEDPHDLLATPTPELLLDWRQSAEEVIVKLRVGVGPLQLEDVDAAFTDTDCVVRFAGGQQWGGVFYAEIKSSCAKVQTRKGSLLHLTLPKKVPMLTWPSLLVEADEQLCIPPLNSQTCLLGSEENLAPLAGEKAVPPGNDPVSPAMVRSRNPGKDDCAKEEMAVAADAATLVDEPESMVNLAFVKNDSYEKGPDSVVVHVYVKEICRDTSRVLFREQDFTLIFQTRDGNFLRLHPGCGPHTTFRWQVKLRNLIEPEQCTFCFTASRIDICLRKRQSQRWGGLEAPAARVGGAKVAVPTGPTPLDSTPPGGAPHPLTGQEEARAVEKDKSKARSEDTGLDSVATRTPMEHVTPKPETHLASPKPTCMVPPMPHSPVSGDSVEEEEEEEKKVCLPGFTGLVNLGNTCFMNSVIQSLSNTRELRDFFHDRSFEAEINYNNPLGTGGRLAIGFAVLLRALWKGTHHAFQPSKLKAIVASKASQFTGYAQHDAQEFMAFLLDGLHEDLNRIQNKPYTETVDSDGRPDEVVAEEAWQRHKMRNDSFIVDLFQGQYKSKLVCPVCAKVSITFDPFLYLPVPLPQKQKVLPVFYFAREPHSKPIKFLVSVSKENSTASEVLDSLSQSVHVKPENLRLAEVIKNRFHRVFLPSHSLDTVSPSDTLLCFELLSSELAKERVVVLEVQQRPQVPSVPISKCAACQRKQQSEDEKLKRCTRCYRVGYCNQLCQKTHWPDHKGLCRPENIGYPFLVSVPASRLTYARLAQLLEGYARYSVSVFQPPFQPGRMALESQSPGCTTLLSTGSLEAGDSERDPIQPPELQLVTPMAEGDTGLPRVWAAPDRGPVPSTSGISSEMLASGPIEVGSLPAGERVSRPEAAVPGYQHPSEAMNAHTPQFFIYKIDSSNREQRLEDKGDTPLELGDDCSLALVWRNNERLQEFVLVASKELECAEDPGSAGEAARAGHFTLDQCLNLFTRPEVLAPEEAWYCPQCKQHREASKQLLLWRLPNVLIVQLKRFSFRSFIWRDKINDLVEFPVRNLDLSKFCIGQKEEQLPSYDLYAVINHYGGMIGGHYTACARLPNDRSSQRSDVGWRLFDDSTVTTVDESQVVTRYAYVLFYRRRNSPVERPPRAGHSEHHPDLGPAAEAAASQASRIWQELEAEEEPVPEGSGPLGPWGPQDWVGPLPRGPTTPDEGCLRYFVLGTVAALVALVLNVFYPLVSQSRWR
Method in brief: (§1)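 HEK293T lysate in Tris/CHAPS/IGEPAL buffer with protease inhibitors (495 µg per sample) was given fragment at 200 µM or vehicle for 3 h, in triplicate. It then received Biotin-Ahx-Ub-VS at 0.5 µM final for 1 h. Labelled DUBs were NeutrAvidin-enriched, digested with LysC and trypsin, and run by diaPASEF LC-MS/MS. Values are average log2 fragment/vehicle ratios by unpaired t-test on global-median-normalised Spectronaut quantities of proteins with ≥2 unique peptides.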

USP22 = biological target: T2, USP22 (UniProt Q9UPT9)
T2 sequence (whole entry): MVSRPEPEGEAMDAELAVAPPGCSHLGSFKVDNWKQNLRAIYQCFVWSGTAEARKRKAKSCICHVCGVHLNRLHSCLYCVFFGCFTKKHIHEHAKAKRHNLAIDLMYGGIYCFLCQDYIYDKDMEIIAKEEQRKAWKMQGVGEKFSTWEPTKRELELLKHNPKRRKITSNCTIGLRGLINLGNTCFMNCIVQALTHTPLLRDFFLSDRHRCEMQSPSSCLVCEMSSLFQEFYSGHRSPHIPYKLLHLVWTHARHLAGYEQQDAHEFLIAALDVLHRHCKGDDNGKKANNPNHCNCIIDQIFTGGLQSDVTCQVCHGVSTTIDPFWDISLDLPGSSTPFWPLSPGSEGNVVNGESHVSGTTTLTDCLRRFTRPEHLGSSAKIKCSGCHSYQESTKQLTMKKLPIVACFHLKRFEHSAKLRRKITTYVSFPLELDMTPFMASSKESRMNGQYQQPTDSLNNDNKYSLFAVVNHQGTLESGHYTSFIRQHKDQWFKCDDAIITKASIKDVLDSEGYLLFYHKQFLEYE
Method in brief: as §1

USP24 = USP24 (UniProt Q9UPU5)
USP24, sequence (Q9UPU5 whole entry): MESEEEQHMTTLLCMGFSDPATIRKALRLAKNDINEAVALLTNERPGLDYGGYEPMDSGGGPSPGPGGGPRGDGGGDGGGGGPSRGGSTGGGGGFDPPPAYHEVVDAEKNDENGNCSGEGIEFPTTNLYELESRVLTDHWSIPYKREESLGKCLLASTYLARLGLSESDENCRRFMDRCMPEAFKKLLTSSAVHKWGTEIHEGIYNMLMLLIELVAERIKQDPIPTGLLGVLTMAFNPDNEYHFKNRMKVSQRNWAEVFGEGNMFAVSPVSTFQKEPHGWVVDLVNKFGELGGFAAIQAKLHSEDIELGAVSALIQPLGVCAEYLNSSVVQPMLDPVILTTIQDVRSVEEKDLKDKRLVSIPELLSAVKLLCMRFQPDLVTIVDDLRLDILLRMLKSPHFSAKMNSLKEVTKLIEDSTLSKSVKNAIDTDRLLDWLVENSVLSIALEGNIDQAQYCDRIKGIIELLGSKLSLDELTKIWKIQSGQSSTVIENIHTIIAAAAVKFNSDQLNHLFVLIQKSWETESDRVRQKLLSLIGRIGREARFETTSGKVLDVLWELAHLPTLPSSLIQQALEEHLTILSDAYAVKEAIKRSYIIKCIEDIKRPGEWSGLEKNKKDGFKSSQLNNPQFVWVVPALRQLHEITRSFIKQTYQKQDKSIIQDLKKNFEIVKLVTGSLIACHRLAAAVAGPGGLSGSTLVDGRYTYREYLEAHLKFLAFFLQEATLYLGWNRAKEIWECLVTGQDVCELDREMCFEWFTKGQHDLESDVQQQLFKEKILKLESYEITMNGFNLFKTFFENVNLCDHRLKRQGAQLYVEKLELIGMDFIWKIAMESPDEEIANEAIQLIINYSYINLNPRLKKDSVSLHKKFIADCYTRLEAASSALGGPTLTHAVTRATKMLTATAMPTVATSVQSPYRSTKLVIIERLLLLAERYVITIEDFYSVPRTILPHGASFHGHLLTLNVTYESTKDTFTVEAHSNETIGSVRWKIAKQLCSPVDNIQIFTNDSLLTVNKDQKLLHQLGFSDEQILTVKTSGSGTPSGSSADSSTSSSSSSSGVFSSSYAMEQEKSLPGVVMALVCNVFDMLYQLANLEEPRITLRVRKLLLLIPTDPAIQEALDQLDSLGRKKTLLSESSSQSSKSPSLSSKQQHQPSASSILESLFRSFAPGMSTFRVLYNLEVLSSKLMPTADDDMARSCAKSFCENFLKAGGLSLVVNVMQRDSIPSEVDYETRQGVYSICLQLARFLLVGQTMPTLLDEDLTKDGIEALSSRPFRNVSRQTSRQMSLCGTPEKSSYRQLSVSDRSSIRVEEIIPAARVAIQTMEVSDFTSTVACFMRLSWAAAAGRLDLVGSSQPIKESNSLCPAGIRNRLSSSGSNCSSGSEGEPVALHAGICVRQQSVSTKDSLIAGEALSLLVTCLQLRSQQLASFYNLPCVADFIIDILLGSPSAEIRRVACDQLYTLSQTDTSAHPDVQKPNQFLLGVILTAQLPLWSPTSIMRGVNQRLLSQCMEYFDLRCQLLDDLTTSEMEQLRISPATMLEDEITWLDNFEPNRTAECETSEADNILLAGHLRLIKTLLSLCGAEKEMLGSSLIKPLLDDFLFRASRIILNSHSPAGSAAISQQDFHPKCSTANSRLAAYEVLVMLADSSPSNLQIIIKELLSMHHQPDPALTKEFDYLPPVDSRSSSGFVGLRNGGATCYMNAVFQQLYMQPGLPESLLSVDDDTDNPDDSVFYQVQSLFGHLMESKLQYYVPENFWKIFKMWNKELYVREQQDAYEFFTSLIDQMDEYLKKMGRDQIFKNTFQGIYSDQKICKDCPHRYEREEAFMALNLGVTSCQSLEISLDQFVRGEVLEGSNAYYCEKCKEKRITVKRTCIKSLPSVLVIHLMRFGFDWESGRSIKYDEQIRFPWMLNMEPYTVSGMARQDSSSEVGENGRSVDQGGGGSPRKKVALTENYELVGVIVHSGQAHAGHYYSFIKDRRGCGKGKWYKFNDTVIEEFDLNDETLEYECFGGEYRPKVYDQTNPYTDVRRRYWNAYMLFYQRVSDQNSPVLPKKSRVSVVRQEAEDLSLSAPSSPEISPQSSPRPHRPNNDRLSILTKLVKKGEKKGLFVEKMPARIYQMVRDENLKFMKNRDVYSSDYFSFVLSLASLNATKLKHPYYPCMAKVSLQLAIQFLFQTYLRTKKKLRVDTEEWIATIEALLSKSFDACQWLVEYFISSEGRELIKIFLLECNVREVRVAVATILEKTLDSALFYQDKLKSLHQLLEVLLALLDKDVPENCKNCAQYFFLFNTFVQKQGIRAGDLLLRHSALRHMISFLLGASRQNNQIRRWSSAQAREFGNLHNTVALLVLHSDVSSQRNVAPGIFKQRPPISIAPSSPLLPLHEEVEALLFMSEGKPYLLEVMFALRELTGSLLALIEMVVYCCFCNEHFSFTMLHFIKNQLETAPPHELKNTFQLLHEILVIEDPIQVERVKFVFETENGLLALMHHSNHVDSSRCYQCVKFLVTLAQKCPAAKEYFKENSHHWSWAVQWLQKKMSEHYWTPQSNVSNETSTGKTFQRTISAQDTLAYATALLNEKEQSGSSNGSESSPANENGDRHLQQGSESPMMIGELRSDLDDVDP
Method in brief: as §1

USP25 = biological target: T3, USP25 (UniProt Q9UHP3)
T3 sequence (whole entry): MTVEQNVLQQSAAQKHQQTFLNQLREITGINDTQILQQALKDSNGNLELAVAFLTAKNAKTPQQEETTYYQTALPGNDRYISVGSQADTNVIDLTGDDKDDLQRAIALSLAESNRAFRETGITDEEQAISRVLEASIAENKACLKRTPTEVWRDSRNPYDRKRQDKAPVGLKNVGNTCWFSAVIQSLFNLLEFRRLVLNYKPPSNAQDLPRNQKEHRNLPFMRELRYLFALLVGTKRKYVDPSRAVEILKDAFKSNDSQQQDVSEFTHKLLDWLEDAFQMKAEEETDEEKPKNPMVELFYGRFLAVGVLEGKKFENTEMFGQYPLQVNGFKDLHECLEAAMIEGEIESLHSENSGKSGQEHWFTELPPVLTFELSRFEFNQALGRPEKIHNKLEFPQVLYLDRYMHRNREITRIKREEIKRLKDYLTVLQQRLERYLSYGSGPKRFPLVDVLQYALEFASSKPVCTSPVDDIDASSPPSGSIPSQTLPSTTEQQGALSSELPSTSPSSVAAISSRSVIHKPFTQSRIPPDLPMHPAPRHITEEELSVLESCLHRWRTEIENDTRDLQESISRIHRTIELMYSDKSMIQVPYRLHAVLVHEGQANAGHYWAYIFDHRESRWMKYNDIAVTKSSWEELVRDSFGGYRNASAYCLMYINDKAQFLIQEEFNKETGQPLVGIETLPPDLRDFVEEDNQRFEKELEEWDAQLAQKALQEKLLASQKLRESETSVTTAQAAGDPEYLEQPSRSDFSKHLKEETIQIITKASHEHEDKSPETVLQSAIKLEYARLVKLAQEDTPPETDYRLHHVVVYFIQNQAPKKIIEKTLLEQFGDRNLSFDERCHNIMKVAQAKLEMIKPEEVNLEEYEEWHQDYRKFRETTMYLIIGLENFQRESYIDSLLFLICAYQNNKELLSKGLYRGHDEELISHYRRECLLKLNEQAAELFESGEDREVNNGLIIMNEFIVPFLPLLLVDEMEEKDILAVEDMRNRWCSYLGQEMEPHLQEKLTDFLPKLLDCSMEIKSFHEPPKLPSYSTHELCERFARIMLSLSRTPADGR
Method in brief: as §1

USP28 = biological target: T4, USP28 (UniProt Q96RU2)
T4 sequence (whole entry): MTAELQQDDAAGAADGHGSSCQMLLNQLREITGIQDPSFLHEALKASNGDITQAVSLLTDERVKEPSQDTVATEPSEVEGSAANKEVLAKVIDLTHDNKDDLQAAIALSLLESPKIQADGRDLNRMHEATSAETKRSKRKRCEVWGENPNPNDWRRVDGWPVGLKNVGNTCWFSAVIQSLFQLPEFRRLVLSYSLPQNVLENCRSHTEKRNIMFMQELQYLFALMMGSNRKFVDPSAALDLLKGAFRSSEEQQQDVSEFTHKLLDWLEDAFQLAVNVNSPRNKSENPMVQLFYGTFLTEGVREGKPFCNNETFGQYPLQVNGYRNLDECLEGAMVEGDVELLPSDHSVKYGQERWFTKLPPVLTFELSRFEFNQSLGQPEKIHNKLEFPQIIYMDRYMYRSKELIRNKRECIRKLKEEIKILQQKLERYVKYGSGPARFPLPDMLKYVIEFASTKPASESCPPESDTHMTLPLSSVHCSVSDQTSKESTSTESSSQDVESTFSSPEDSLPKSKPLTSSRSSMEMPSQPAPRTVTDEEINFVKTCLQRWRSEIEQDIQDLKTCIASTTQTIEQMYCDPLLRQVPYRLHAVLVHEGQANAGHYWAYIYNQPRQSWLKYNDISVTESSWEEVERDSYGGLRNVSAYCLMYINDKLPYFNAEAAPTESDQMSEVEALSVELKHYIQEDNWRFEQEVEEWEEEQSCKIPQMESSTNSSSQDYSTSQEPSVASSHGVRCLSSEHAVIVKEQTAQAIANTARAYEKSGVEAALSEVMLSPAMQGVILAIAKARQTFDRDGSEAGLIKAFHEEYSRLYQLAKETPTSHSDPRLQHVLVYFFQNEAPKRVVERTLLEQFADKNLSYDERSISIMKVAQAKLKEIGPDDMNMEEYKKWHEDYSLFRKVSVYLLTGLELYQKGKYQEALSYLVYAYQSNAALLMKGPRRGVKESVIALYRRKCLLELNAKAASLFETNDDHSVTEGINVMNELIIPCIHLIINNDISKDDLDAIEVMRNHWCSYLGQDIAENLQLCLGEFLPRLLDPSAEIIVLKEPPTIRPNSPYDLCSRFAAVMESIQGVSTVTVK
Method in brief: as §1

Measured: log2 ratio of Biotin-Ahx-Ub-VS probe labelling

CN1c2ccccc2C(NC(=O)CCl)CS1(=O)=O (stereo not given)
inactive: USP19 -0.159 | USP22 -0.303 | USP24 -0.201 | USP25 -0.52 | USP28 -0.788
